Laboratory results published in PubChem BioAssay (Tox21).
Inconclusive results are not listed. The source made the active and inactive calls. Unless noted, calls come from the whole dose curve; as a rule, active = well fitted curve in the direction sought with a large enough effect in the repeat runs; inconclusive = weak or mixed curves; inactive = no such curve, though single readings can be large; an effect the other way counts as inactive or inconclusive.

Key:
[1] = qHTS assay to identify small molecule antagonists of the estrogen related receptor (ERR) signaling pathway from Tox21 library - cell viability counter screen (AID 1224834); note: nearly all actives have a fitted effect of over 30% in size
How it was run: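 ERR reporter cells, 2,000 per well, rested 6 h, then exposed to compound in DMSO for 17.5 hours at 37 C. Viability read as fluorescence after 30 min with CellTiter-Fluor.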

[2] = target: Luciferin 4-monooxygenase (Photinus pyralis) (UniProt P08659); test: qHTS assay to identify small molecule inhibitors of firefly luciferase (AID 1224835); note: nearly all actives have a fitted effect of over 25% in size
How it was run: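 Inhibition of purified Photinus luciferase is measured by luminescence. Substrate levels (D-luciferin, ATP) sit at their KM values. Each compound is tested in a concentration series.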

[3] = qHTS assay to identify small molecule agonists of the constitutive androstane receptor (CAR) signaling pathway - cell viability counter screen (AID 1224836); note: nearly all actives have a fitted effect of over 45% in size
How it was run: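 Counter screen multiplexed with the CAR reporter readout: HepG2 cells co-transfected with hCAR and the CYP2B6-2.2kb construct receive a 15-concentration compound series and 0.75 uM PK11195 (final), then CellTiter-Fluor fluorescence is read after 23 h.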

[4] = qHTS assay to identify small molecule antagonists of the constitutive androstane receptor (CAR) signaling pathway - cell viability counter screen (AID 1224837); note: nearly all actives have a fitted effect of over 45% in size
How it was run: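 HepG2 cells stably carrying hCAR and CYP2B6-2.2kb reporter, stimulated with 50 nM CITCO and compounds at 15 concentrations for 23 h at 37 C. Viability measured by CellTiter-Fluor fluorescence.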

[5] = target: Nuclear receptor subfamily 1 group I member 3 (Homo sapiens) (UniProt Q14994); test: qHTS assay to identify small molecule antagonists of the constitutive androstane receptor (CAR) signaling pathway (AID 1224838); note: nearly all actives have a fitted effect of over 40% in size
How it was run: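 HepG2 cells stably carrying hCAR and a CYP2B6-2.2kb luciferase reporter, seeded 4 hrs before compound (15 concentrations). Stimulated with 50 nM CITCO for 24 hr at 37 C. ONE-Glo luminescence read after 30 min at room temperature.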

[6] = qHTS assay to identify small molecule antagonists of the estrogen related receptor signaling pathway with the pleiotropic PPARgamma coactivator (PGC) from Tox21 10K library - cell viability counter screen (AID 1224840; active = well fitted cell-killing curve with a large enough effect in the repeat runs, not every such curve was filed as active; note: nearly all actives have a fitted effect of over 40% in size)
How it was run: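 PGC/ERR cells (2,000/well) plated 6 h, then compound-treated for 17.5 h at 37 C. Viability measured by CellTiter-Fluor fluorescence after 30 min at 37 C, multiplexed with the pathway assay.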

[7] = qHTS assay to identify small molecule agonists of the hypoxia (HIF-1) signaling pathway - cell viability counter screen (AID 1224844; calls by dose curve; note: nearly all actives have a fitted effect of over 50% in size)
How it was run: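 HRE-bla ME-180 cells, 2,000/well in 0.5% dialyzed FBS medium, treated 17 h at 37C with compounds. Viability read in the same wells as the bla reporter, by CellTiter-Glo luminescence after 30 min at room temperature.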

[8] = qHTS assay to identify small molecule agonists of the hypoxia (HIF-1) signaling pathway (AID 1224846; active = well fitted activation curve with a large enough effect in the signal ratio in the repeat runs, not every such curve was filed as active; the % refers to the signal ratio)
How it was run: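 HRE-bla ME-180 beta-lactamase reporter cells in medium with 0.5% dialyzed FBS, pre-incubated 5 h then exposed to compounds 17 h at 37C, 5% CO2; reporter induction read with CCF4-AM FRET substrate.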

[9] = qHTS assay to identify small molecule agonists of H2AX - cell viability counter screen (AID 1224847; calls by dose curve; note: top concentration of the series differs between compounds; nearly all actives have a fitted effect of over 30% in size)
How it was run: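 We seed wild-type CHO-K1 cells overnight, treat them for 3 hr at 37C with compounds in 15-concentration series, and quantify remaining viability by CellTiter-Glo luminescence.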

[10] = qHTS RealTime-Glo MT Cell Viability Assay in HepG2 cells - 24 hour (AID 1224867); note: nearly all actives have a fitted effect of over 50% in size
How it was run: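 Real-time, nonlytic viability: 600 HepG2 cells/well mixed with NanoLuc enzyme plus prosubstrate; 5 h settle, compound (DMSO) added by pintool; luminescence monitored over 40 h at 37 C.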

[11] = qHTS RealTime-Glo MT Cell Viability Assay in HEK293 cells - 32 hour (AID 1224868); note: top concentration of the series differs between compounds; nearly all actives have a fitted effect of over 50% in size
How it was run: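 Cells + reagent dispensed (600 cells/well, HEK293) → 5 h at 37 C/5% CO2 → 23 nL compound in DMSO pinned → 40 h at 37 C → luminescence read at 0, 8, 16, 24, 32, 40 h.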

[12] = A CellTox Green Cytotoxicity Assay to monitor cytotoxicity in HEK293 cells - 0 hour (AID 1224869); note: nearly all actives have a fitted effect of over 50% in size
How it was run: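 HEK293 cells, 600/well, were preincubated 5 hours and then exposed to compounds at 37 C for up to 40 hours. A cell-impermeant cyanine dye staining dead-cell DNA was read by fluorescence at 0, 8, 16, 24, 32 and 40 h time points.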

[13] = qHTS RealTime-Glo MT Cell Viability Assay in HepG2 cells - 40 hour (AID 1224870); note: nearly all actives have a fitted effect of over 50% in size
How it was run: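 Real-time viability: cells seeded at 600 per well together with NanoLuc and cell-permeant prosubstrate, compounds added after 5 h incubation. Luminescence tracked at 0, 8, 16, 24, 32 and 40 h of exposure.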

[14] = target: Nuclear receptor subfamily 1 group I member 3 (Homo sapiens) (UniProt Q14994); test: qHTS assay to identify small molecule agonists of the constitutive androstane receptor (CAR) signaling pathway (AID 1224839); note: nearly all actives have a fitted effect of over 15% in size
How it was run: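 A 15-concentration quantitative screen uses HepG2 cells co-transfected stably with human CAR and CYP2B6-2.2kb reporter. Treatment lasts 24 h with 0.75 uM PK11195 final present; ONE-Glo luminescence is the signal.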

[15] = qHTS assay to identify small molecule agonists of H2AX (AID 1224845; active = well fitted activation curve with a large enough effect in the signal ratio in the repeat runs, not every such curve was filed as active; the % refers to the signal ratio)
How it was run: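 Phospho-H2AX Ser139 measured by HTRF (ex 320 nm; em 665 and 620 nm) after 24 hr antibody incubation. Compounds, 15 concentrations, 0.76% DMSO, were applied to CHO-K1 cells for 3hr at 37C before lysis.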

[16] = target: Thyrotropin receptor (Homo sapiens) (UniProt P16473); test: qHTS assay to identify small molecule agonists of the thyroid stimulating hormone receptor (TSHR) signaling pathway (AID 1224843; calls by dose curve; note: nearly all actives have a fitted effect of over 45% in size)
How it was run: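 Screening of the Tox21 10K collection used HEK293 cells engineered with TSHR at 800 cells per well. After a 30-min room-temperature compound exposure, HTRF cAMP reagents were added and fluorescence recorded 1 h later.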

[17] = qHTS assay to identify small molecule antagonists of the estrogen related receptor signaling pathway with the pleiotropic PPARgamma coactivator (PGC) from Tox21 10K library (AID 1224841; call rule not given here)
How it was run: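 PGC/ERR cell line, 2,000 cells/well, pre-incubated 6 hours at 37 C, then exposed to compounds for 18 hours at 37 C; luciferase read with One-Glo luminescence after 30 min at room temperature.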

[18] = qHTS assay to identify small molecule agonists of the estrogen related receptor signaling pathway with the pleiotropic PPARgamma coactivator (PGC) from Tox21 10K library (AID 1224842); note: nearly all actives have a fitted effect of over 15% in size
How it was run: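 Luminescence from One-Glo (30 min, room temperature) measured after PGC/ERR cells had 18 h at 37 C with pinned compound (23 nL in DMSO). Cells had been seeded at 2,000 per well and pre-incubated 6 h.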

[19] = qHTS assay to identify small molecule antagonists of the estrogen related receptor (ERR) signaling pathway from Tox21 library (AID 1224848); note: nearly all actives have a fitted effect of over 50% in size
How it was run: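 Antagonist-mode screen of the Tox21 10K library in an NTP-provided ERR reporter cell line; 18 h compound exposure at 37 C, luminescence measured with ONE-Glo.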

[20] = qHTS assay to identify small molecule agonists of the estrogen related receptor (ERR) signaling pathway from Tox21 library (AID 1224849; calls by dose curve; note: nearly all actives have a fitted effect of over 15% in size); conditions: ERR reporter cell line, ONE-Glo luciferase, 18 h; at 92.4 µM (top of the series) unless noted
How it was run: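 ERR reporter cells (NTP line) pre-incubated 6 hours at 37 C, then exposed to compounds for 18 hours at 37 C. ONE-Glo luciferase luminescence was read after 30 minutes at room temperature.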
% is set by controls: 0 for no effect and ±100 for the full control effect.

Chain of Thyrotropin receptor (Homo sapiens) (P16473 whole entry, looked up): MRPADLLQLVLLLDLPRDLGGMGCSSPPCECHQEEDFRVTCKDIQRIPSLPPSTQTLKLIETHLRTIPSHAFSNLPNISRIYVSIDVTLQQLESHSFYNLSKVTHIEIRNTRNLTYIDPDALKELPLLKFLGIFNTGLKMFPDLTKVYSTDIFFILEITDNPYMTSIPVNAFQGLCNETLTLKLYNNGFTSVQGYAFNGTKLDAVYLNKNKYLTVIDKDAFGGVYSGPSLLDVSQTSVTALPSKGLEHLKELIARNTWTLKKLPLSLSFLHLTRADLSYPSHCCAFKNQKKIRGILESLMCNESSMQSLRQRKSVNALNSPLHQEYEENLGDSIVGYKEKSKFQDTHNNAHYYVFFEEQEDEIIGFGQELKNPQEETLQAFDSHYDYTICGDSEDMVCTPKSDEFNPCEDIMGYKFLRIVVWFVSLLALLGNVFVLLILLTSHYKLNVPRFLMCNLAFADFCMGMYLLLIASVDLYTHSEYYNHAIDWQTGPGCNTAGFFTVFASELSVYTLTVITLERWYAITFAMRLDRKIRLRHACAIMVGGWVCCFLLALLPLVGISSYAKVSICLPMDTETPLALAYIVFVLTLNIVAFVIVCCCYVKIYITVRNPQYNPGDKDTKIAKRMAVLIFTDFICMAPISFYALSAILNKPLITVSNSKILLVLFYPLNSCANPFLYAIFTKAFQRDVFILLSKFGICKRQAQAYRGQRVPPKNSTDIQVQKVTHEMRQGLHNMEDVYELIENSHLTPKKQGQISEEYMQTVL
Chain of Nuclear receptor subfamily 1 group I member 3 (Homo sapiens) (Q14994 whole entry, looked up): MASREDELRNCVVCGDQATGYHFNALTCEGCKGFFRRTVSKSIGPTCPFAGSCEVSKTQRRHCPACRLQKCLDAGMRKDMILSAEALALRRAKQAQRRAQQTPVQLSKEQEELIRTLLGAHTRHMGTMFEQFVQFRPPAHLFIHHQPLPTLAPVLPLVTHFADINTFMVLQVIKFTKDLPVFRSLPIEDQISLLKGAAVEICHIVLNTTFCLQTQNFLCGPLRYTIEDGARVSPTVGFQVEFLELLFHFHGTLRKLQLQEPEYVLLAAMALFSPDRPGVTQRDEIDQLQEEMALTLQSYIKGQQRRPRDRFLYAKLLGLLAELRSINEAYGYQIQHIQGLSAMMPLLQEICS
Chain of Luciferin 4-monooxygenase (Photinus pyralis) (P08659 whole entry, looked up): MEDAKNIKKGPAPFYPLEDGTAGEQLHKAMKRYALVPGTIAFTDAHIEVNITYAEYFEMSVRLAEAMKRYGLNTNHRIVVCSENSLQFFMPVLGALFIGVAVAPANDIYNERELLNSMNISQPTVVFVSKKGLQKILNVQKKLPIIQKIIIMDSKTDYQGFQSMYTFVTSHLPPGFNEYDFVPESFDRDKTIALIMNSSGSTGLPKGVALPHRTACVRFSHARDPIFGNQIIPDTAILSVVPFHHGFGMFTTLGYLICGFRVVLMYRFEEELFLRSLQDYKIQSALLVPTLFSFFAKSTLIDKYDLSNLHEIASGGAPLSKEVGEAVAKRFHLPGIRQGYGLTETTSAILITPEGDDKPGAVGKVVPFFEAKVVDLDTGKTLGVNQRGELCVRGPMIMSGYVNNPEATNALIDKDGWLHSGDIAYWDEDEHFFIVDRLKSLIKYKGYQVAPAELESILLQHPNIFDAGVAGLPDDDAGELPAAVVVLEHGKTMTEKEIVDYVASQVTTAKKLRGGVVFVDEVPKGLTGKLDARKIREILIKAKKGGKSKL

C=C(Cl)CSC(=S)N(CC)CC
inactive: Potency [1] | Potency [2] | Potency [3] | Potency [4] | Potency [5] | Potency [6] | Potency [7] | outcome [8] | Potency [9] | Potency [10] | Potency [11] | outcome [12] | Potency [13]

BrCC1CO1 (stereo unspecified)
inactive: Potency [1] | Potency [2] | Potency [3] | Potency [4] | Potency [5] | Potency [14] | Potency [7] | outcome [15] | outcome [8] | Potency [9] | Potency [10] | Potency [11] | outcome [12] | Potency [13]

CCN[C@H](C)Cc1cccc(C(F)(F)F)c1
inactive: Potency [1] | Potency [2] | Potency [3] | Potency [4] | Potency [5] | Potency [14] | Potency [16] | Potency [7] | outcome [8] | Potency [9] | Potency [10] | Potency [11] | outcome [12] | Potency [13]

CC1N=C(N)OC1c1ccccc1 (stereo unspecified)
inactive: Potency [1] | Potency [2] | Potency [3] | Potency [4] | Potency [5] | Potency [14] | Potency [16] | Potency [7] | outcome [15] | Potency [9] | Potency [10] | Potency [11] | outcome [12] | Potency [13]

CC(C)(C)C(=O)C(Cl)Cl
inactive: Potency [1] | Potency [2] | Potency [3] | Potency [4] | Potency [5] | Potency [6] | Potency [16] | Potency [7] | outcome [15] | outcome [8] | Potency [9] | Potency [10] | Potency [11] | outcome [12] | Potency [13]

CC(C)NCC(O)c1ccc([N+](=O)[O-])cc1 (stereo unspecified)
inactive: Potency [1] | Potency [2] | Potency [3] | Potency [4] | Potency [5] | Potency [14] | Potency [16] | Potency [7] | outcome [15] | outcome [8] | Potency [9] | Potency [10] | Potency [11] | outcome [12] | Potency [13]

NNC(N)=O
inactive: Potency [1] | Potency [2] | Potency [3] | Potency [4] | Potency [5] | Potency [14] | Potency [16] | Potency [7] | Potency [9] | Potency [10] | Potency [11] | outcome [12] | Potency [13]

CNC(=O)Oc1ccccc1C(C)C
inactive: Potency [1] | Potency [2] | Potency [3] | Potency [4] | Potency [5] | Potency [6] | Potency [17] | Potency [18] | Potency [16] | Potency [7] | outcome [15] | outcome [8] | Potency [9] | Potency [19] | activity change, positive = activation [20] 1.9% | Potency [10] | Potency [11] | outcome [12] | Potency [13]

Clc1cc2c(cc1Cl)Oc1cc(Cl)c(Cl)cc1O2
inactive: viability change, negative = cytotoxic [1] -2.52% [at 0.349 µM] | activity change, negative = inhibition [2] -7.47% [at 0.435 µM] | viability change, negative = cytotoxic [3] -0.641% [at 0.349 µM] | activity change, negative = cytotoxicity [4] -2.86% [at 0.349 µM] | activity, negative = inhibition [5] 103% [at 0.349 µM] | viability change, negative = cytotoxic [6] -1.69% [at 0.349 µM] | activation [16] 10.3% [at 0.349 µM] | activity change, negative = cytotoxicity [7] -17.7% [at 0.29 µM] | activation (H2AX phosphorylation) [15] -2.07% [at 0.582 µM] | activation [8] -1.24% [at 0.291 µM] | activity change, negative = cytotoxicity [9] -1.16% [at 0.582 µM] | activity change, negative = cytotoxicity [10] -2.29% [at 0.29 µM] | cytotoxicity [12] -18% [at 0.29 µM] | activity change, negative = cytotoxic [13] -10.5% [at 0.29 µM]

COc1cccc(C=O)c1
inactive: Potency [1] | Potency [2] | Potency [3] | Potency [4] | Potency [5] | Potency [14] | Potency [17] | Potency [18] | Potency [16] | Potency [7] | outcome [15] | outcome [8] | Potency [9] | Potency [19] | activity change, positive = activation [20] 0.51% | Potency [10] | Potency [11] | outcome [12] | Potency [13]

COc1cc(CCN)cc(OC)c1OC
inactive: Potency [1] | Potency [2] | Potency [3] | Potency [4] | Potency [5] | Potency [14] | Potency [16] | Potency [7] | outcome [15] | outcome [8] | Potency [9] | Potency [10] | Potency [11] | outcome [12] | Potency [13]

ClC(Cl)(Cl)Cl
inactive: Potency [1] | Potency [2] | Potency [3] | Potency [4] | Potency [5] | Potency [14] | Potency [17] | Potency [18] | Potency [16] | Potency [7] | outcome [15] | outcome [8] | Potency [9] | Potency [19] | activity change, positive = activation [20] -3.58% | Potency [10] | Potency [11] | outcome [12] | Potency [13]

COc1ccccc1OC
inactive: Potency [1] | Potency [2] | Potency [3] | Potency [4] | Potency [5] | Potency [14] | Potency [17] | Potency [18] | Potency [16] | Potency [7] | outcome [8] | Potency [9] | Potency [19] | activity change, positive = activation [20] 2.11% | Potency [10] | Potency [11] | outcome [12] | Potency [13]

C/C(=N\NC(=O)Nc1cc(F)cc(F)c1)c1ncccc1C(=O)O
inactive: Potency [1] | Potency [2] | Potency [3] | Potency [4] | Potency [5] | Potency [14] | Potency [16] | Potency [7] | outcome [15] | outcome [8] | Potency [9] | Potency [10] | Potency [11] | outcome [12] | Potency [13]

CNC(=O)O/N=C(/CSC)C(C)(C)C
inactive: Potency [1] | Potency [2] | Potency [3] | Potency [4] | Potency [5] | Potency [6] | Potency [16] | Potency [7] | outcome [8] | Potency [9] | Potency [10] | Potency [11] | outcome [12] | Potency [13]
